Most compounds without a hit are left out; they make up all but 1.8% or so of the library.
MRP reversal = reversal of MRP1-mediated doxorubicin resistance, primary screen, H69AR cells, doxorubicin co-treatment; H69AR cells + 2 uM doxorubicin, CellTiter-Glo, 72 h; differential viability (reversal), % at 10 µM; 85,000 tested, 0.04% active;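 active = viability drop by adding the cancer drug above about 55%, with treated viability meeting a 40% cutoff, limit read from the data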;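 note: viability without doxorubicin minus viability with 2 µM doxorubicin for each compound; larger differential means the compound sensitizes cells more to doxorubicin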
GALR2 agonist = GALR2 receptor agonists, primary screen, cell-based; GALR2-expressing cells, agonist activation read-out; activation, % (concentration not given with the values); 140,000 tested, 0.48% active; AID 803, 2007; in the data active = activation above about 5%, passing the limit was not always enough;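 note: 0% = vehicle buffer wells and 100% = reference agonist at full effect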
MRP-1 activ = H69AR viability gain despite doxorubicin, primary screen, MRP-1 activator project, H69AR cells, CellTiter-Glo; viability increase, % at 10 µM; viability rescue; 140,000 tested, 0.61% active;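 active = viability gain under doxorubicin at or above a set limit, the compound median plus 3 SD, cut at about 4.7% in these data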;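 note: MRP-1 overexpressing cells given doxorubicin 25 µM after compound pretreatment; 18-22 h compound pretreatment then 72 h with doxorubicin before readout; 0% = doxorubicin-only wells and 100% = vehicle-treated cells without doxorubicin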
S1P2 antag = human S1P2 receptor antagonists, primary screen, cell-based. Sphingosine 1-phosphate receptor 2 (Homo sapiens), O95136. cell-based S1P2 antagonist assay, inhibition at 5 uM. inhibition, % at 5 µM. 97,000 tested, 0.21% active. AID 736, 2007; in the data active = inhibition above about 45%;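 note: CRE beta-lactamase reporter cells expressing human S1P2 stimulated with S1P; 0% = agonist at EC80 alone and 100% = agonist plus reference antagonist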
Target sequence (O95136 whole entry, looked up): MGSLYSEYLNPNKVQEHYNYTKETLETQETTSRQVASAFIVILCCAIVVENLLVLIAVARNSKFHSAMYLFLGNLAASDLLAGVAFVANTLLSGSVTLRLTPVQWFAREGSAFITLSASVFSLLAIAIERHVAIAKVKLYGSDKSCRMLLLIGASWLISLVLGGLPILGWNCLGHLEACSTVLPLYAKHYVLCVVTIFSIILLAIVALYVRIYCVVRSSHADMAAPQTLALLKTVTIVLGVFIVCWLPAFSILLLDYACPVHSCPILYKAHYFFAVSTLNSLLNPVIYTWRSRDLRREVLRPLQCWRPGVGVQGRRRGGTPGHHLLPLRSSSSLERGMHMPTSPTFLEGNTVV
GALR2 antag = GALR2 antagonists in receptor-expressing cells, primary screen; antagonist mode; 140,000 tested, 0.39% active; inhibition, % at 4 µM; Galanin receptor type 2 (Homo sapiens), O43603; AID 828, 2007; in the data active = inhibition above about 27%;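 note: cells stimulated with galanin 1-16 at roughly its EC80; 0% = agonist challenge control and 100% = basal control without agonist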
S1P2 ag = S1P2 receptor agonists, primary screen, cell-based; Sphingosine 1-phosphate receptor 2 (Homo sapiens), O95136; S1P2-expressing cell line, agonist reporter read-out; activation, % at 4.5 µM; 97,000 tested, 0.46% active; AID 729, 2007; in the data active = activation above about 16%;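 note: 0% = vehicle low control and 100% = maximal reference agonist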
Starred values were filed as active, the others as inactive; x = not tested or not shown.

SMILES	MRP reversal	GALR2 agonist	MRP-1 activ	S1P2 antag	GALR2 antag	S1P2 ag
Cc1nc(SCC(=O)Nc2ccccc2)c2oc3ccccc3c2n1	-2	-3	0	-32	2	17*
Nc1ccccc1-c1nnc(-c2ccc(-c3ccccc3)cc2)o1	x	4	-1	-7	-7	20*
Cc1ccccc1OC(=O)n1c(=S)oc2cc(Cl)ccc21	x	-2	0	-1	-1	-7
CCC1SC2=NC(C)=C(C(=O)OC)C(c3cccs3)N2C1=O (stereo not given)	-11	-2	5.5*	-6	2	-3
CC(C)CC(=O)n1sc(NC(=O)c2ccccc2)nc1=O	x	-1	6.5*	10	1	-4
COC(=O)Cc1c(C)c2ccc(OCC(=O)N3CCOCC3)cc2oc1=O	-6	-2	-2	3	-1	-3
COCCNC(=O)c1c(N)n(-c2ccccc2)c2nc3ccccc3nc12	-13	4.9*	-4	-17	2	6
O=C(CSc1nnc(-c2cccnc2)n1-c1ccccc1)Nc1ccc2c(c1)OCO2	-13	-2	0	-15	6	-2
COc1ccc(Cn2c(-c3ccco3)nc3oc4cc(OC)ccc4c(=O)c3c2=O)cc1	-4	2	-5	13	-5	79*
COc1cc(C(=O)NCc2ccccc2)cc(Br)c1OC	x	0	0	x	5	x
CC1(C)CC(=O)c2cnc(NC(=O)C3CCCC3)nc2C1	1	-2	-2	8	-7	-6
COC(=O)N/N=C/c1ccc(-c2ccc(C)c(Cl)c2)o1	x	0	7.5*	x	4	x
COc1ccccc1NC(=O)CSC1=NCCN1	x	-2	50*	x	4	x
COc1ccc(C(C)=O)cc1CSc1nc2ccccc2c(=O)n1-c1ccccc1	x	5.0*	-5	x	-13	x
CCOC(=O)N1CCN(C(=O)CSc2nc3c(c(=O)n2-c2ccccc2OC)SCC3)CC1	57*	-1	-4	36	7	-7
CC1CCCCC1NC(=O)CSc1nc2ccccc2c(=O)n1Cc1ccco1 (stereo not given)	-13	x	x	x	x	x
CC(C)CCC(C)N=Cc1c(O)n(Cc2ccccc2)c(=O)c2ccccc12 (stereo not given)	-4	-1	0	6	-11	-4
CC(/C=C1\SC(=S)N(CCCC(=O)Nc2ccc(C(=O)O)c(O)c2)C1=O)=C\c1ccccc1	x	-2	4.8*	x	-14	x
COc1cc(-c2nc(S(=O)(=O)c3ccc(C)cc3)c(N3CCOCC3)o2)cc(OC)c1OC	x	-1	-2	-55	-4	18*
Cc1nc2ccccc2n1CCc1nc2c3ccccc3nc(SCC#N)n2n1	-14	3	-3	-1	0	39*
CC1(C)O[C@@H]2C[C@H]3[C@@H]4CCC5=CC(=O)C=C[C@]5(C)[C@@]4(F)[C@@H](O)C[C@]3(C)[C@]2(C(=O)CO)O1	-14	0	7.2*	x	-7	x
Cc1cccc(Nc2nnc(SCC(=O)Nc3cccnc3Cl)s2)c1	x	-1	8.1*	x	11	x
C=CCn1c(C)nc2c(c1=O)c1nc3ccccc3nc1n2-c1ccc(C)cc1	15	x	x	x	x	x
CC(C)CNC(=S)NC1CC2CCC(C1)N2Cc1ccccc1 (stereo not given)	x	-2	-1	-4	-6	-1
COCCNC(=O)C(C)Oc1ccc(Cl)cc1Cl (stereo not given)	x	0	-2	4	9	-6
SMILES	MRP reversal	GALR2 agonist	MRP-1 activ	S1P2 antag	GALR2 antag	S1P2 ag
O=C1CCCN1CCCNc1ncnc2c1[nH]c1ccc(Cl)cc12	6	-1	-5	11	-18	17*
Cc1ccc(C)c(C(=O)COC(=O)c2ccccc2N2C(=O)C3C4CCC(C4)C3C2=O)c1 (stereo not given)	x	-2	-2	7	0	-10
Cc1ccc(NC(=S)N2CCOCC2)cc1	x	-1	-1	x	-7	x
COc1ccccc1N=c1oc2cc(O)ccc2cc1C(N)=O	x	20*	-2	-34	-46	45*
COc1ccc(C2(CNC(=O)c3cccc([N+](=O)[O-])c3)CCOCC2)cc1	x	-1	-2	x	-3	x
CCn1c(CNC(=O)c2cccs2)n[nH]c1=S	x	-3	-1	x	4	x
O=C(Nc1ccn(Cc2ccccc2F)n1)c1ccc(COc2cc(Cl)ccc2Cl)o1	x	0	7.0*	12	-7	-6
Cn1c(N/N=C/c2ccccc2)nc2sc3c(c2c1=O)CCC3	x	0	3	8	-15	-1
COc1ccc(C2SCC(C(=O)NCc3ccc(F)cc3)N2C(C)=O)cc1 (stereo not given)	9	-3	-2	-14	4	22*
O=C(COc1nc2ccccc2nc1N1CCOCC1)Nc1cccc(S(=O)(=O)N2CCCCC2)c1	x	1	-3	x	1	x
CCn1c2ccccc2c2cc(NC(=O)CC(C)=O)ccc21	x	-1	4.8*	x	0	x
Cn1cc(Br)c(C(=O)NNC(=O)c2ccccc2)n1	x	-1	-1	x	1	x
COc1ccc(C2C=C(c3ccc(Cl)cc3)Nc3nc(NC(C)=O)nn32)cc1 (stereo not given)	2	-2	-3	21	22	-11
COC(=O)/C(=C1/Oc2ccc(C)cc2S1)C(F)(F)F	x	-1	-1	x	1	x
O=C(CCSc1ccccc1)N1CCN(C(=O)c2ccco2)CC1	14	-1	-1	-18	4	0
COCCn1nnnc1CN1CCC(Cc2ccccc2)CC1	8	0	0	-8	4	-2
CC(=O)c1ccc(NC(=O)CN2C(=O)/C(=C/C(C)=C/c3ccccc3)SC2=S)cc1	x	-2	8.5*	x	15	x
Cc1nc2cc(-c3ccc(Cl)cc3)nn2c(C)c1CCC(=O)NC(C)c1ccc2c(c1)OCCO2 (stereo not given)	x	1	5.5*	x	5	x
O=C(Cc1coc2ccc3ccccc3c12)N1CCCC1	9	0	-2	-29	1	25*
CCOC(=O)c1cnn(-c2ccccn2)c1N	0	-1	7.5*	6	-10	-6
CCC(=O)N1CCN=C1SCc1ccccc1	-2	-2	5.1*	3	0	-6
Cc1ccc(NC(=O)Cc2csc(-c3ccccc3)n2)cc1F	x	-3	5.1*	x	-8	x

Screens: PubChem BioAssay, several laboratories
